According to PubChem BioAssay AID686978 (National Center for Advancing Translational Sciences (NCATS), 2013):
The campaign covered roughly 420,000 compounds. About 64,000 (15%) were called active. About 27% were inconclusive and are not listed. Not all results are given here. Values without a mark were called inactive. Calls come from the whole dose curve; as a rule, active = well fitted inhibition curve with a large enough effect; inconclusive = small, poorly fitted or top-dose-only effect; inactive = flat fitted curve, though single readings scatter.

Experiment: qHTS for Inhibitors of human tyrosyl-DNA phosphodiesterase 1 (TDP1): qHTS in cells in absence of CPT; note: nearly all actives have a fitted effect of over 55% in size
Settings: DT40 Tdp1-/- hTDP1 cells, no CPT, ATP luminescence, 48 h; activity change, negative = growth inhibition: at 46.2 µM (top of the series)
Method in brief: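 Compound effects on proliferation are scored in DT40 Tdp1-/-;hTDP1 cells in the absence of CPT. ATP levels (CellTiter-Glo luminescence) are recorded after a ≥48 hr, 37 °C incubation.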
% is set by controls: 0 for no effect and ±100 for the full control effect; potency is the fitted concentration of half-maximal effect.

| SMILES | activity change, negative = growth inhibition [%] | Potency |
| --- | --- | --- |
| N#C/C(=C\c1ccccc1F)c1nc2ccccc2c(=O)[nH]1 | -10.4 | – |
| COc1ccc(C2CC(=O)c3c(O)cc(OC4OC(COC5OC(C)C(O)C(O)C5O)C(O)C(O)C4O)cc3O2)cc1O (stereo unspecified) | 0.352 | – |
| Cc1ccc(C(=O)NCC(=O)O)cc1S(=O)(=O)N1CCCCC1 | -8.3 | – |
| O=C(CSc1nn(-c2ccc(F)cc2)c(=S)s1)NC1CCS(=O)(=O)C1 (stereo unspecified) | -16.7 | – |
| Cc1ccc(OCc2cc(C(=O)N(C)CCn3ccnc3C)no2)cc1C | -29.8 | – |
| O=C(Nc1ccccc1)Oc1cccc2cccnc12 | – | 1.03 µM (active) |
| CCCCCOc1ccc(CSC2=NCCN2)cc1[N+](=O)[O-] | – | 23.1 µM (active) |
| COc1ccc(C(=O)NC(C)Cn2nc(C)cc2C)cc1OC1CCN(C(C)=O)CC1 (stereo unspecified) | -0.393 | – |
| Cc1ccc(-c2csc(NC(=O)Cc3cccs3)n2)cc1C | -1.64 | – |
| O=C(Cn1cnc2ccccc2c1=O)NCC1COc2ccccc2O1 (stereo unspecified) | 0.328 | – |
| CCC1(CC)NC(=O)N(CC(=O)OCC(=O)NC(=O)c2ccccc2)C1=O | 2.28 | – |
| O=C(COc1cc(Cl)c(Cl)cc1Cl)NCCc1ccccn1 | -8.55 | – |
| CCNS(=O)(=O)c1cc(-c2nnc(Nc3cccc(C(F)(F)F)c3)c3ccccc23)ccc1C | – | 5.8 µM (active) |
| Cc1cccc(-c2nc(SCC(=O)Nc3cc(C)on3)c3c(=O)n(C)c(=O)n(C)c3n2)c1 | 2.45 | – |
| O=C(NCc1ccccc1)[C@H]1C[C@@H]1[C@H](NP(=O)(c1ccccc1)c1ccccc1)c1ccccc1 | – | 20.6 µM (active) |
| CC(=O)Nc1ccc(Nc2ncnc3c2nnn3Cc2ccccc2Cl)cc1 | -17.5 | – |
| CC1CCN(C(=O)c2ccccc2NC(=O)Cc2ccccc2)CC1 | 9.05 | – |
| O=C(Nc1nnc(Cc2ccc(Cl)cc2)s1)c1ccncc1 | -9.95 | – |
| CSc1ccc(CNCCN2CCOCC2)cc1 | -16.9 | – |

| SMILES | activity change, negative = growth inhibition [%] | Potency |
| --- | --- | --- |
| Cc1ccc(C(=O)Nc2ncccc2C)cc1S(=O)(=O)N1CCOCC1 | 3.18 | – |
| C=CCC[C@@H](CCCCC)OC(=O)/C=C/[C@@H](O)[C@H](O)C[C@H](O)CC=C | – | 18.4 µM (active) |
| CC(C)(C)CC(C)(C)NCC(O)COCCOc1ccc(Br)cc1 (stereo unspecified) | – | 2.31 µM (active) |
| Cc1ccccc1N1CCN(C2CCCN(C(=O)c3cn4c(C)cccc4n3)C2)CC1 (stereo unspecified) | – | 14.6 µM (active) |
| Cc1ccc(OC(=O)c2cncc(Br)c2)c(C)c1 | -23.2 | – |
| O=[N+]([O-])c1ccc(CN2CC(N3CCC(c4ccccc4)CC3)CS2(=O)=O)cc1 (stereo unspecified) | – | 23.1 µM (active) |
| Cc1c(Cl)cccc1NC(=O)CCC(=O)N/N=C/c1ccco1 | 15.7 | – |
| COc1ccc(-c2c3c(=O)n(C)c(=O)n(C)c3cn2NC(C)=O)cc1 | 1.83 | – |
| Cc1ccc(SCC(=O)Nc2ncc(C)s2)cc1 | -28.1 | – |
| NC(=O)COc1ccc(/C=N/NC(=O)C2CCCN2S(=O)(=O)c2ccc(Cl)cc2)cc1 (stereo unspecified) | -4.64 | – |
| CC(=O)Nc1ccccc1-c1nc(CNC(=O)c2ccc(Cl)cc2)c(C)o1 | -24.1 | – |
| Cc1nc2ccccc2c(=O)n1NC(=O)c1ccc(Cl)c([N+](=O)[O-])c1 | 13.5 | – |
| O=C(NCc1cccnc1)c1cc(C2CCCN(C(=O)C3CCCCC3)C2)on1 (stereo unspecified) | -1.16 | – |
| COCCCN1C(=O)C(CC(=O)NCc2cccs2)CC(C(=O)N2CCOCC2)=C1C (stereo unspecified) | 3.62 | – |
| CSc1sc(C(=O)NNC(=O)c2ccc(Cl)cc2)c2c1C=CCC2 | -20.5 | – |
| CCCCOCCCNC(=O)C[C@@H]1C[C@@]2(C(=O)OCC)CCCC=C2N(CCC2=CCCCC2)C1=O | – | 18.4 µM (active) |
| CN(CCOc1ccccc1)Cc1nc2cc(Cl)ccc2c(=O)[nH]1 | 0.203 | – |
| COCCN(C(=S)Nc1ccccc1OC)C1CCN(C(C)C)CC1 | 13.4 | – |
| Cc1cccc2cc(C#N)c(N3CCCC3)nc12 | -7.84 | – |

| SMILES | activity change, negative = growth inhibition [%] | Potency |
| --- | --- | --- |
| COc1ccc(-c2cc(C(=O)NC(C(=O)O)C(C)C)c(C)o2)cc1OC (stereo unspecified) | -6.53 | – |
| CC1Oc2ccccc2N(Cc2cccnc2)C1=O (stereo unspecified) | -1.68 | – |
| CCOC(=O)c1ccc(NC(=S)N2CCN(c3ccccn3)CC2)cc1 | -3.2 | – |
| Cc1ccc(S(=O)(=O)N2[C@@H](c3cccc4ccccc34)C(C(=O)O)=C[C@H]2C(C)(C)C)cc1 | 5.31 | – |
| CC12CN3CC(C)(CN(C1)C3c1ccc(Cl)cc1Cl)C2=O (stereo unspecified) | -1.85 | – |
| CC(=O)Nc1ccc(S(=O)(=O)N2CCCC2C(=O)O)cc1 (stereo unspecified) | -2.04 | – |
| COC(=O)c1sccc1NC(=O)c1ccc(Cl)cc1 | -0.329 | – |
| COc1ccc(C(=O)Nc2nc(-c3ccc(S(=O)(=O)N4CCOCC4)cc3)cs2)cc1 | – | 20.6 µM (active) |
| COC(=O)CSc1nc2ccccc2c(=O)n1Cc1ccccc1 | -18.6 | – |
| Cc1cc(C)nc(Nc2cc([N+](=O)[O-])ccc2C)n1 | -12.5 | – |
| CC(C)(C)NC(=O)NC(=O)COC(=O)Cc1c(F)cccc1Cl | 0.186 | – |
| O=C1NC(c2ccncc2)Nc2sc3c(c21)CCCC3 (stereo unspecified) | -11.1 | – |
| Cc1ccc(S(=O)(=O)N(CC(=O)NCCSC2CCCCC2)c2ccccc2F)cc1 | – | 18.4 µM (active) |
| Cn1c(=O)c2c(ncn2CCc2ccccc2)n(C)c1=O | 7.06 | – |
| CCCSc1nc2sc3c(c2c(=O)n1-c1ccc(OC)cc1)CCN(C)C3 | – | 14.6 µM (active) |
| COc1ccccc1CCNC(=O)c1cnccn1 | -12.8 | – |
| CC(C)(C)OC(=O)C[C@H]1C/C=C\C[C@@H](CC(=O)N[C@H](CO)Cc2ccccc2)C(=O)NC[C@@H](c2ccccc2)OC1=O | – | 18.4 µM (active) |
| CCOC(=O)c1[nH]cnc1C(=O)Nc1ccccc1C | -3.94 | – |
